Screening results: PubChem, National Center for Advancing Translational Sciences (NCATS)
Shown are actives, neighbours in structure and some others; about 19% of the full set was active somewhere.
Pf growth 48h: P. falciparum growth inhibition at 48 hours (one generation); P. falciparum luciferase growth in erythrocytes, 48 h; Potency, µM (top dose mostly 28.7 µM), for the others: at the highest dose activity change, negative = inhibition, actives largely listed as inhibitors; 310,000 compounds, 5.9% hits; AID 504832; further: potency means the concentration at half of the fitted maximal effect; on the % scale 0 is the no-effect control and ±100 the full control effect
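Erythrocytes infected with P. falciparum carrying an integrated firefly luciferase reporter (2% hematocrit, 0.1% parasitemia final) were exposed to compounds in RPMI 1640 with 0.5% Albumax at 37 C, 5% CO2. Growth inhibition was scored as reduced luminescence.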
SARS PLP yeast: SARS-CoV PLP inhibition in yeast | S. cerevisiae expressing SARS-CoV PLpro, growth rescue | Potency, µM (series often up to 32.9 µM), for the others: top-dose activity, positive = growth rescue, usual class: activators | 330,000 compounds, 0.19% hits; calls by dose curve; further: potency means the concentration at half of the fitted maximal effect; 0% is about no effect; nearly all actives have a fitted effect of over 55% in size
Pf growth 96h: P. falciparum growth inhibition at 96 hour, primary screen for plastid delayed-death inhibitors; 320,000 compounds, 6.9% hits; Potency, µM (highest dose often 28.7 µM), for inactives: at the top dose activity change, negative = inhibition, actives largely listed as inhibitors; P. falciparum luciferase reporter growth, 96 h; further: potency means the concentration at half of the fitted maximal effect; on the % scale 0 is the no-effect control and ±100 the full control effect
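Delayed-death screen, second-generation endpoint: infected erythrocytes, 2% hematocrit, 0.05% parasitemia final; 96 hours at 37 C, 5% CO2; luciferase detection reagent; luminescence decrease equals reduced growth.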
AMA1-RON2 inh: AMA1-RON2 (P. falciparum) interaction inhibition | AlphaScreen AMA1-biotinylated RON2 peptide binding | Potency, µM (top dose mostly 58.2 µM), for inactives: at the highest dose activity change, negative = inhibition, usual class: inhibitors | 360,000 compounds, 0.2% hits | AID 720542;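 further: potency means the concentration at half of the fitted maximal effect; 0% = vehicle wells and -100% = peptide control; nearly all actives have a fitted effect of over 45% in size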
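AMA1 (3D7) with his tag at 25 nM final met compounds first, then biotinylated RON2 peptide at 25 nM; detection used donor plus acceptor beads, 10 µg/mL apiece, read by AlphaScreen after 30 min at room temperature.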
Shiga toxin inh: blocks Shiga toxin action in Vero cells. inhibition, % at 38.7 µM. 290,000 compounds, 9.2% hits. Vero cells, Shiga toxin protein synthesis inhibition reporter; in the data active means inhibition mostly above about 28%, no sharp cut-off; inactive means mostly below about 43%; further: 0% is about no effect
Cycloheximide cs: counter-screen hit for Shiga toxin inhibitors, cycloheximide; 300,000 compounds, 12% hits; max response, %; cell reporter, cycloheximide protein synthesis inhibition counterscreen; in the data active means max response mostly above about 13%, no sharp cut-off; inactive means mostly below about 14%; further: read at 38.3 µM for the half of the compounds with a filed dose; 0% is about no effect
* = called active by the depositor; ? = inconclusive; / = no result given; [ ] = remark or other dose. Unless noted, the call rests on the fitted dose curve; in most records, active means well fitted curve in the direction sought with a large enough effect; inconclusive means small, poorly fitted or top-dose-only effect, or another doubt; inactive means no such curve, though single readings can be large; an effect the other way counts as inactive or inconclusive.

SMILES	Pf growth 48h	SARS PLP yeast	Pf growth 96h	AMA1-RON2 inh	Shiga toxin inh	Cycloheximide cs
C[C@@H](CNC1CCCCC1)OC(=O)c1ccccc1	2µM*	/	2.6µM*	/	/	/
COc1ccc(-c2c(=O)n(OCc3nc4ccccc4[nH]3)c3ccccc3[n+]2[O-])cc1	?	-1%	0%	7%	33	29*
COC(=O)CCC(=O)NNC(=O)C1CC1(c1ccccc1)c1ccccc1 (centres undefined)	18%	1%	10µM*	36%	-6	-4
CNC[C@H]1Oc2cc(Br)ccc2S(=O)(=O)N([C@@H](C)CO)C[C@@H]1C	/	/	/	0%	/	/
Cc1cccc(C)c1NC(=O)C(c1ccncc1)N1CCN(CCN(C)C)CC1 (centres undefined)	/	/	/	-1%	/	/
Cc1c(Cl)cccc1N1C(=O)CC(Sc2ccccc2N)C1=O (centres undefined)	/	/	/	-2%	/	/
CCn1ccnc1CNC(=O)CC1C(=O)NCCN1CC(c1ccccc1)c1ccccc1 (centres undefined)	-4%	1%	?	58%	1	0
COC(=O)c1ccc(CSc2nnc(NC(=O)C3CC(=O)N(c4ccc5c(c4)OCCO5)C3)s2)cc1 (centres undefined)	13%	15%	?	7%	2	20*
CCN(CC)CCN1C(=O)C(=O)/C(=C(/O)c2ccncc2)C1c1ccccc1 (centres undefined)	13%	0%	249%	4%	10	-2
CCOC(=O)Cc1csc(NC(=O)CCSc2ccccc2)n1	-18%	-1%	-15%	-3%	-11	10
CCCNC(=O)NCCC12CC3CC(CC(C3)C1)C2	?	-15%	38%	-3%	65*	45*
COc1ccc(C(=O)Oc2ccc(C)cc2)cc1S(=O)(=O)N1CCOCC1	/	/	/	4%	/	/
O=C(Cc1nc2ccccc2[nH]1)N/N=C/c1ccccc1	22%	-3%	-26%	60%	2	3
COc1ccc(C2=C(C=C(C#N)C#N)C(c3ccccc3C)c3ccccc3O2)cc1OC (centres undefined)	9.3µM*	11%	?	-17%	-5	1
CN(Cc1cccnc1)C(=O)c1cc(COc2ccc3c(c2)CCCC3)on1	?	-12%	4%	8%	82*	70*
O=C(Nc1ccccn1)c1cccc(S(=O)(=O)N2CCCC2)c1	15%	3%	6%	2%	-11	1
Cc1csc(NC(=O)CSc2sc3c(O)cc(=O)[nH]c3c2C#N)n1	28%	11%	2.1µM*	?	18	4
O=C(COC(=O)C1CC(=O)N(c2ccc3c(c2)OCCO3)C1)NC1CCCc2ccccc21 (centres undefined)	65%	-1%	91%	1%	45*	20*
COc1ccccc1N1CCN(C(c2cccs2)c2nnnn2C2CCCC2)CC1 (centres undefined)	13µM*	0%	137%	-4%	-12	-1
CC(C)c1ccc(NC(=O)/C(C#N)=C/c2ccncc2)cc1	29%	/	?	5%	18*	26*
Cn1c(=O)c2c(nc(NCc3ccc4c(c3)OCO4)n2Cc2ccccc2)n(C)c1=O	13µM*	-1%	-21%	3%	-4	-3
Cc1csc(NC(=O)Nc2cccc(Cl)c2)n1	9%	-7%	/	-6%	86*	30*
Cc1cc(C)nc(S/C=C/C(=O)c2ccccc2F)n1	134%	-1%	84%	21%	119*	54*
Cc1ccccc1S(=O)(=O)N1[C@@H](c2ccc(Cl)cc2)C(C(=O)O)=CC[C@H]1c1ccc(Cl)cc1	/	?	/	5%	/	/
COc1cc(C2NC(=O)NC(C)=C2[N+](=O)[O-])cc(OC)c1OC (centres undefined)	10%	1%	1%	-11%	27	9
SMILES	Pf growth 48h	SARS PLP yeast	Pf growth 96h	AMA1-RON2 inh	Shiga toxin inh	Cycloheximide cs
Nn1c(SCC(=O)NCCC2=CCCCC2)nnc1-c1cccnc1	0%	1%	1%	16%	/	/
COc1ccc(N2CCN(C(=O)c3cc4cc(Cl)ccc4[nH]3)CC2)cc1	?	0%	?	-10%	13	19*
Cc1cc(C)c(OCC(=O)N2CC=C(c3ccccc3)CC2)c(C)c1	-6%	-9%	1%	52%	14	7
CC(NC(=O)COC(=O)COc1cccc2c1OC(C)(C)C2)c1ccccc1 (centres undefined)	0%	-2%	3%	-9%	-2	-3
O=C(NCc1ccc(F)cc1)C1CCN(C(=O)NCc2ccccc2)CC1	-4%	1%	?	-1%	-2	-2
O=C(CC1CS(=O)(=O)CC1CC(=O)Nc1ccc2c(c1)OCCO2)Nc1ccc2c(c1)OCCO2 (centres undefined)	40%	1%	-9%	5%	107*	51*
O=C(c1cc2ccccn2n1)N1CCN(Cc2ccccc2)CC1	/	11%	0%	0%	63	59*
CC(=O)c1ccc(NC(=O)Cc2cccs2)cc1	191%	3%	1%	-23%	/	28*
O=C(Nc1cccnc1)c1ccc2c(c1)C(=O)N(CC1CCCO1)C2=O (centres undefined)	10%	1%	-5%	-5%	-1	1
COC(=O)c1ccc(/C=N/Nc2nc3ccccc3[nH]2)cc1	?	-1%	?	5%	151*	47*
COc1ccc(CNC(=O)C2CCN(S(=O)(=O)c3ccc4c(c3)C(C)(C)C(=O)N4C)CC2)cc1	?	-2%	13%	6%	-6	-2
CCN(CC)c1ccc(C(=O)n2cnc3ccccc32)cc1	48%	-2%	-19%	-9%	68	25*
Cc1cc(C)cc(NC(=O)C2CCCN(S(=O)(=O)c3cnc[nH]3)C2)c1 (centres undefined)	2%	-1%	3.3µM*	1%	1	-1
O=C(COc1ccc(Br)cc1)NCCO	35%	-2%	?	9%	4	1
c1csc(Cn2nnnc2CN2CCN(c3nc4ccccc4s3)CC2)c1	-4%	-17%	-2%	-7%	-13	-2
CC(O)(c1ccccc1)c1nc(-c2cccc(C(F)(F)F)c2)cs1 (centres undefined)	/	/	/	14%	/	/
O=C1c2ccccc2C(=O)c2c1cccc2-n1nnc2ccccc21	?	-1%	-26%	12%	-6	-4
COCCNC(=S)NC1CC2CCCC(C1)N2Cc1cccs1 (centres undefined)	?	6%	?	-7%	-12	11
CCCOC(=O)Nc1nc(-c2ccc(C)cc2)c(C)s1	-4%	-7%	17%	-16%	65*	27*
